Reference: PubChem BioAssay (Tox21)
Inconclusive results are not listed. A call without a number means that no potency is given here. The source made the active and inactive calls. Unless noted, the call rests on the fitted dose curve; in most records, active means well fitted curve in the direction sought with a large enough effect in the repeat runs; inconclusive means weak or mixed curves; inactive means no such curve, though single readings can be large; an effect the other way counts as inactive or inconclusive.

How the values were obtained:
[1] = qHTS assay for small molecules that induce genotoxicity in human embryonic kidney cells expressing luciferase-tagged ATAD5 (AID 651632); conditions: HEK293T ATAD5-luciferase induction, 16 h; series mostly up to 83.3 µM; further: nearly all actives have a fitted effect of over 15% in size
Outline: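 Luminescent reporter readout, HEK293T ATAD5-luc line: 16 hr drug exposure (37C, 5% CO2) followed by Amplite, 30 min RT.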

[2] = qHTS assay for small molecule agonists of the p53 signaling pathway - cell viability (AID 651633; calls by dose curve;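 further: p53RE-bla HCT reporter cells with a stable beta-lactamase p53 reporter; nearly all actives have a fitted effect of over 30% in size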); conditions: p53RE-bla HCT-116 viability, ATP luminescence, 16 h; series mostly up to 83.3 µM
Outline: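 p53RE-bla cells were treated with compound for 16 hours at 37 C. Cytotoxicity was then measured as CellTiter-Glo luminescence after 30 min at room temperature.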

[3] = qHTS assay for small molecules that induce genotoxicity in human embryonic kidney cells expressing luciferase-tagged ATAD5 - cell viability (AID 651634; calls by dose curve; further: nearly all actives have a fitted effect of over 25% in size); conditions: HEK293T ATAD5-luc cells viability, CellTiter-Fluor, 15.5 h; series mostly up to 83.3 µM
Outline: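 Viability read: CellTiter-Fluor fluorescence, 30 min at 37C. Cells: HEK293T, luciferase-tagged ATAD5. Exposure: 15.5 hr, 37C, 5% CO2, compound or DMSO vehicle.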

[4] = qHTS assay for small molecule disruptors of the mitochondrial membrane potential - cell viability (AID 720634; calls by dose curve;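 further: human HepG2 liver cancer cells; nearly all actives have a fitted effect of over 20% in size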); conditions: HepG2 viability, ATP luminescence (CellTiter-Glo), 1 h; series mostly up to 83.2 µM
Outline: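 HepG2, 1 hr compound, 37 C. ATP luminescence via CellTiter-Glo, 30 min RT, same well as m-MPI.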

[5] = qHTS assay to test for compound auto fluorescence at 590 nm (red) in HepG2 cells (AID 720674); conditions: HepG2 autofluorescence, red 540/590 nm, 1 h; series mostly up to 91.3 µM
Outline: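 Fluorescence at 590 nm emission following 540 nm excitation was recorded from HepG2 wells one hour after compound transfer, with DMSO-only wells as vehicle and Rose Bengal sodium equivalency as the scale.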

[6] = qHTS assay to test for compound auto fluorescence at 460 nm (blue) in HEK293 cells (AID 720678); conditions: blue autofluorescence 405/460 nm; series mostly up to 91.3 µM
Outline: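 Measured: blue fluorescence (Ex 405/Em 460 nm) of compound-treated HEK293 cells, incubated overnight at 37C with 5% CO2 and scaled to triamterene equivalents.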

[7] = qHTS assay to test for compound auto fluorescence at 590 nm (red) in HEK293 cells (AID 720679); conditions: red autofluorescence 540/590 nm; series mostly up to 91.3 µM
Outline: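 Using HEK293 cells at 2,000 per well, the screen added 23 nL of each compound after cell attachment and incubated overnight (37C, 5% CO2). The plate reader then captured red-label fluorescence, Ex/Em 540/590nm.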

[8] = qHTS assay to test for compound auto fluorescence at 535 nm (green) in HEK293 cells (AID 720680); conditions: green autofluorescence 485/535 nm; series mostly up to 91.3 µM
[9] = qHTS assay to test for compound auto fluorescence at 460 nm (blue) in HEK293 cell free culture (AID 720681); conditions: cell-free medium, autofluorescence 405/460 nm (blue); series mostly up to 91.3 µM
Outline: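 Compounds were added to cell-free DMEM with 10% FBS and fluorescence read directly. The blue channel used 405 nm excitation and 460 nm emission, with triamterene as the reference fluorophore.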

[10] = qHTS assay to test for compound auto fluorescence at 535 nm (green) in HEK293 cell free culture (AID 720682); conditions: cell-free medium, green autofluorescence 485/535 nm; series mostly up to 91.3 µM
Outline: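 Compounds were pin-transferred into cell-free DMEM with 10% FBS, and green fluorescence was read at excitation 485 nm and emission 535 nm. Intensities were expressed as fluorescein-equivalent values.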

[11] = qHTS assay to test for compound auto fluorescence at 590 nm (red) in HEK293 cell free culture (AID 720683); conditions: cell-free medium autofluorescence, Ex540/Em590 red; series mostly up to 91.3 µM
Outline: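 Cell-free wells of DMEM with 10% FBS received compound, and intrinsic fluorescence was read at excitation/emission 540/590 nm. Values expressed as equivalence to Rose Bengal sodium.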

[12] = qHTS assay to test for compound auto fluorescence at 590 nm (red) in HepG2 cell free culture (AID 720684); conditions: cell-free medium autofluorescence, red 540/590 nm; series mostly up to 91.3 µM
Outline: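 Compounds are added to culture medium (MEM, 10% FBS) lacking cells, then fluorescence is read at excitation 540 nm, emission 590 nm, with Rose Bengal sodium as the equivalency standard.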

[13] = qHTS assay to test for compound auto fluorescence at 460 nm (blue) in HepG2 cell free culture (AID 720685); conditions: Cell-free culture medium, blue autofluorescence 405/460 nm; series mostly up to 91.3 µM
Outline: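 Compound (23 nL) or DMSO pinned into cell-free MEM with 10% FBS; blue fluorescence read at 405/460 nm excitation/emission, expressed as auto-fluorescence equivalency to triamterene.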

[14] = qHTS assay to test for compound auto fluorescence at 535 nm (green) in HepG2 cell free culture (AID 720686); conditions: Cell-free medium, green autofluorescence 485/535 nm; series mostly up to 91.3 µM
[15] = qHTS assay to test for compound auto fluorescence at 460 nm (blue) in HepG2 cells (AID 720687); conditions: autofluorescence 405/460 nm, 1 h; series mostly up to 91.3 µM
Outline: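 HepG2 cells in MEM with 10% FBS, attached overnight at 37 C, were exposed to compound or DMSO for 1 hr at 37 C, 5% CO2. Blue fluorescence was read at 405/460 nm, with triamterene as reference fluorophore.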

[16] = qHTS assay to test for compound auto fluorescence at 535 nm (green) in HepG2 cells (AID 720675); conditions: green autofluorescence 485/535 nm, 1 h; series mostly up to 91.3 µM
[17] = target: Glucocorticoid receptor (Homo sapiens) (UniProt P04150); assay: qHTS assay to identify small molecule agonists of the glucocorticoid receptor (GR) signaling pathway (AID 720691; active means well fitted activation curve with a large enough effect in the signal ratio in the repeat runs, not every such curve was filed as active; the % refers to the signal ratio); conditions: GR-bla HeLa, beta-lactamase reporter ratio, 18 h; series mostly up to 62.4 µM
Glucocorticoid receptor (Homo sapiens), sequence (P04150 whole entry, looked up): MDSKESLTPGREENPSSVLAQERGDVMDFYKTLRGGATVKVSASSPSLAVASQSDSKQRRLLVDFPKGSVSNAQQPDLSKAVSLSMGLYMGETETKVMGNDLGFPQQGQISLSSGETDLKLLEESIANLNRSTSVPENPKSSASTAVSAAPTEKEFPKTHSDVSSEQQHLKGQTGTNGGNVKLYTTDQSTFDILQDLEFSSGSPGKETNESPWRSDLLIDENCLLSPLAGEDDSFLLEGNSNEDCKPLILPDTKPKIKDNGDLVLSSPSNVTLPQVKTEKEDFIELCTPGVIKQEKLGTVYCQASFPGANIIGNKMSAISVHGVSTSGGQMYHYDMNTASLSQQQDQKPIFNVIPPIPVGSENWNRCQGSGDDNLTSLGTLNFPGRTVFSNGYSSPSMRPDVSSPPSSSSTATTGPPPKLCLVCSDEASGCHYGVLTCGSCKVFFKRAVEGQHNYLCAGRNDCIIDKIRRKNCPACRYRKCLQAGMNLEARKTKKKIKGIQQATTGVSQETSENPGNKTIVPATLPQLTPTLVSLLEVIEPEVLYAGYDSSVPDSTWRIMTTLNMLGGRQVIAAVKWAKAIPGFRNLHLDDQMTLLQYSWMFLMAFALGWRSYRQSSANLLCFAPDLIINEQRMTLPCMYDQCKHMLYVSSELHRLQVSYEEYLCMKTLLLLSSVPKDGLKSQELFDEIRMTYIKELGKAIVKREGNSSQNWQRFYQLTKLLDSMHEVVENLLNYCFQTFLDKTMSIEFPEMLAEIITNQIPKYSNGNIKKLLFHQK
Outline: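 qHTS in GR-bla HeLa cells: 4 h settling at 37 C/5% CO2, 18 h compound incubation at 37 C, 2 h LiveBLAzer B/G FRET substrate at room temperature, fluorescence intensity measured.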

[18] = target: Glucocorticoid receptor (Homo sapiens) (UniProt P04150); assay: qHTS assay to identify small molecule antagonists of the glucocorticoid receptor (GR) signaling pathway (AID 720692; active means well fitted inhibition curve with a large enough effect in the signal ratio in the repeat runs, not every such curve was filed as active; the % refers to the signal ratio; further: potency means the concentration at half of the fitted maximal effect); conditions: GR-bla HeLa, beta-lactamase FRET ratio, dexamethasone-stimulated, 18 h; series mostly up to 58.5 µM
Outline: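 Inhibition of glucocorticoid signalling is measured in HeLa cells with a GRE-controlled beta-lactamase reporter; cells are co-treated with compound and 5 nM dexamethasone (final) for 18 h before FRET substrate readout.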

[19] = qHTS assay for small molecule disruptors of the mitochondrial membrane potential (AID 720635); conditions: HepG2 mitochondrial membrane potential, Mito-MPS dye ratio; series mostly up to 83.2 µM
Outline: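 HepG2 cells exposed to compound 1 hr at 37C, then Mito-MPS dye 30 min. Ratio read of aggregate (540/590 nm) versus monomer (490/535 nm) fluorescence.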

Structure (SMILES)	Potency [1]	Potency [2]	Potency [3]	Potency [4]	Potency [5]	Potency [6]	Potency [7]	Potency [8]	Potency [9]	Potency [10]	Potency [11]	Potency [12]	Potency [13]	Potency [14]	Potency [15]	Potency [16]	Potency [17]	Potency [18]	Potency [19]
Clc1sc(Cl)c(Cl)c1Cl	inactive	inactive	inactive	inactive	inactive	inactive	inactive	inactive	inactive	inactive	inactive	inactive	inactive	inactive	inactive				
OCC(F)(F)F	inactive	inactive	inactive	inactive	inactive	inactive	inactive	inactive	inactive	inactive	inactive	inactive		inactive	inactive	inactive	inactive	inactive	
CCCCCCCCCCC[C@@H](C[C@@H]1OC(=O)[C@H]1CCCCCC)OC(=O)[C@H](CC(C)C)NC=O	inactive	inactive	inactive	inactive	inactive		inactive	inactive	inactive	inactive	inactive	inactive	inactive		inactive	inactive	inactive		
CCC(C)n1ncn(-c2ccc(N3CCN(c4ccc(OC[C@H]5CO[C@](Cn6cncn6)(c6ccc(Cl)cc6Cl)O5)cc4)CC3)cc2)c1=O (stereo partly drawn)	inactive	inactive		inactive	inactive	inactive	inactive	inactive	inactive	inactive	inactive	inactive	inactive	inactive	inactive	inactive			
CCCCCCCCCCOC(=O)c1ccccc1C(=O)OCCCCCCCC	inactive		inactive	inactive	inactive	inactive	inactive	inactive	inactive	inactive	inactive	inactive	inactive	inactive	inactive		inactive		inactive
Nc1ccc(Oc2ccc(Cl)cc2)cc1	inactive	inactive	inactive	inactive	inactive		inactive	inactive	inactive	inactive		inactive	inactive	inactive	inactive	inactive		24 µM (active)	
